PubChem BioAssay
Results with a measured potency or affinity are listed apart. Records with an inconclusive call do not appear. Activity calls are given as the source filed them. Unless noted, the rule behind the calls is not given here.

Legend:
[1] = cytotoxicity in PAX8-dependent RMG-1 cells, dose response, cell-based, cherry-pick (AID 687029;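 active = signal drop whose fitted half-maximal concentration is at most twice the top valid dose, in every test run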;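 note: cells exposed to compound for 96 hours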)
[2] = cytotoxicity in IOSE-T80 ovarian epithelial cells, dose response, selectivity assay for PAX8 inhibitor project, cell-based, cherry-pick (AID 687032;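 active = fitted half-maximal concentration for viability loss no higher than twice the top valid dose, in every repeat run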;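 note: cells exposed to compound for 96 h before reading; 0% = neutral control wells and -100% = 2 µM mitoxantrone kill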)
[3] = inhibitors of CMV-promoter luciferase reporter, dose response, counter-screen for Pax8 inhibitor project, cell-based, HEK293, luminescence, dry powder (AID 743020;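 active = signal-lowering compounds whose fitted half-maximal concentration is at or below twice the top tested dose in every run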;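 note: HEK293 cells stably expressing the CMV luciferase reporter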)
[4] = IGROV1 ovarian cancer cell cytotoxicity, dose response, PAX8 inhibitor project, plate reader, dry powder samples (AID 743043);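 note: more negative means fewer viable cells or more cytotoxicity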
[5] = NIH:OVCAR-3 ovarian cancer cell cytotoxicity, dose response, PAX8 inhibitor project, plate reader, dry powder samples (AID 743044); details: max activity: at 35 µM, active compounds read low unless noted
[6] = IOSE-T80 ovarian epithelial cell cytotoxicity, dose response, cytotoxicity control for PAX8 inhibitor project, plate reader, dry powder samples (AID 743045);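 note: 0% = neutral control median and -100% = positive control median; more negative values mean more cell killing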
[7] = A2780 ovarian cancer cell cytotoxicity, dose response, cytotoxicity control, plate reader, dry powder samples (AID 743046);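 note: 0% = neutral control wells and -100% = cytotoxic reference compound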
[8] = cytotoxicity in OVCAR8 ovarian cancer cells, dose response, PAX8 project, cell-based, plate reader, dry powder samples (AID 743197)
[9] = non-specific cell cytotoxicity, dose response, cytotoxicity control for PAX8 inhibitor project, plate reader, dry powder samples (AID 743021)
[10] = HepG2 cell cytotoxicity, dose response, cytotoxicity control, plate reader, cherry-pick, antagonist series (AID 743416);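 note: 0% = neutral control wells and -100% = positive control wells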

Measured: max activity

COc1ccc(CN(C)C[C@@H]2OCCCC[C@H](C)Oc3ccc(NS(=O)(=O)c4ccc(C)cc4)cc3C(=O)N([C@H](C)CO)C[C@H]2C)cc1
inactive: [1] | [2] | [3] | [4] | [5] -36% | [6] | [7]

COc1ccccc1C#Cc1ccc2c(c1)O[C@@H](CN(C)Cc1cccnc1)[C@H](C)CN([C@H](C)CO)S2(=O)=O
inactive: [1] | [2] | [3] | [4] | [5] 17.1% | [6] | [7]

COc1cccc(C#Cc2ccc([C@@H]3[C@@H](C#N)N(C(=O)C4CCCCC4)[C@H]3CO)cc2)c1
inactive: [1] | [2] | [3] | [4] | [5] 22.8% [at 1 µM, active compounds read low] | [6] | [7]

COc1ccccc1C#Cc1ccc2c(c1)O[C@H](CN(C)Cc1ccncc1)[C@@H](C)CN([C@@H](C)CO)S2(=O)=O
not listed: [5] | [9] | [10]
inactive: all other assays above

C[C@H](CO)N1C[C@H](C)[C@H](CN(C)S(=O)(=O)c2ccc(Cl)cc2)Oc2c(NC(=O)Nc3ccc(F)cc3)cccc2C1=O
inactive: [1] | [2] | [3] | [4] | [6] | [7]

COc1cccc(C#Cc2ccc([C@H]3[C@@H](CO)N(C(=O)C4CCCC4)[C@H]3C#N)cc2)c1
inactive: [1] | [2] | [3] | [9] | [7] | [8]

N#C[C@H]1[C@@H](c2ccc(C#Cc3ccccc3F)cc2)[C@@H](CO)N1C(=O)C1CCCCC1
inactive: [1] | [2] | [3] | [4] | [6] | [8]

O=C(C[C@@H]1CC[C@H]2[C@@H](COC[C@@H](O)CN2Cc2cccc(F)c2)O1)NCC1CCCCC1
inactive: [1] | [2] | [3] | [4] | [5] 45.7% [at 8 µM, active compounds read low] | [6] | [7] | [8]

COc1ccc(S(=O)(=O)N(C)C[C@H]2Oc3c(NC(=O)Nc4ccc(C(F)(F)F)cc4)cccc3C(=O)N([C@@H](C)CO)C[C@H]2C)cc1
not listed: [5] | [9] | [10]
inactive: all other assays above

N#C[C@@H]1[C@H](c2ccc(-c3ccccc3F)cc2)[C@@H](CO)N1C(=O)Cc1ccccc1
inactive: [1] | [2] | [3] | [9] | [7] | [8]

CC(C)CC#Cc1ccc2c(c1)O[C@H](CN(C)S(=O)(=O)c1ccc(F)cc1)[C@H](C)CN([C@H](C)CO)S2(=O)=O
inactive: [1] | [2] | [3] | [4] | [6] | [7]

COc1ccc(NC(=O)Nc2ccc3c(c2)C(=O)N([C@@H](C)CO)C[C@@H](C)[C@H](CN(C)Cc2ccc(C(F)(F)F)cc2)O3)cc1
inactive: [1] | [2] | [3] | [4] | [5] 30.5% [at 30 µM, active compounds read low] | [6] | [7] | [8]

CCCC#Cc1ccc([C@H]2[C@@H](CO)N(C(=O)C3CCCCC3)[C@H]2C#N)cc1
not listed: [5] | [9] | [10]
inactive: all other assays above

C[C@@H]1CN([C@H](C)CO)C(=O)CCCn2nncc2CO[C@H]1CN(C)Cc1ccc(Oc2ccccc2)cc1
inactive: [1] | [2] | [3] | [4] | [5] 10.8% [at 4.2 µM, active compounds read low] | [6] | [7] | [8]

C[C@H](CO)N1C[C@H](C)[C@@H](CN(C)C(=O)Cc2ccccc2)OCCCC[C@H](C)Oc2ccc(NC(=O)Nc3ccc(C(F)(F)F)cc3)cc2C1=O
inactive: [1] | [2] | [3] | [4] | [5] 1.93% [at 8 µM, active compounds read low] | [6] | [7]

C[C@H](CO)N1C[C@H](C)[C@H](CN(C)C(=O)[C@H](Cc2ccccc2)N(C)C)OCc2ccccc2-c2c(n(C)c3ccccc23)C1=O
inactive: [1] | [2] | [3] | [4] | [6] | [8]

O=C(Nc1ccc(F)cc1)N1C[C@@H]2N[C@H](C1)C2c1ccc(/C=C/c2ccccc2)cc1 (some centres undefined)
inactive: [1] | [2] | [3] | [4] | [5] -17.6% | [6] | [7]

CN(C)CC(=O)N1CCCCN2[C@H](CO)[C@H](c3ccc(/C=C/c4ccccc4)cc3)[C@H]2C1
inactive: [1] | [2] | [3] | [4] | [6] | [7]

C[C@@H]1CN([C@@H](C)CO)C(=O)c2cc(NC(=O)Nc3ccc(F)cc3)ccc2O[C@@H](C)CCCCO[C@H]1CN(C)Cc1ccc(C(F)(F)F)cc1
inactive: [1] | [2] | [3] | [4] | [6]

COc1cccc(C#Cc2ccc([C@@H]3[C@H](C#N)N(C(=O)c4ccccn4)[C@H]3CO)cc2)c1
inactive: [1] | [2] | [3] | [4] | [5] 39.4% | [6]

COc1ccc(S(=O)(=O)Nc2ccc3c(c2)CC(=O)N([C@@H](C)CO)C[C@H](C)[C@@H](CN(C)Cc2ccc(C(F)(F)F)cc2)O3)cc1
not listed: [5] | [9] | [10]
inactive: all other assays above

C[C@@H]1CCCCO[C@H](CN(C)C(=O)NC2CCCCC2)[C@H](C)CN([C@@H](C)CO)C(=O)c2cc(NS(=O)(=O)c3ccc(Cl)cc3)ccc2O1
inactive: [1] | [2] | [3] | [4] | [5] -10.9% [at 0.26 µM, active compounds read low] | [6] | [7] | [8]

Cc1cccc(-c2ccc([C@H]3[C@H]4CN(S(=O)(=O)c5cccc(C)c5)CCCCN4[C@H]3CO)cc2)c1
inactive: [1] | [2] | [3] | [4] | [6] | [7]

Cc1ccc(S(=O)(=O)N(C)C[C@H]2Oc3ccc(NS(=O)(=O)c4ccc(F)cc4)cc3CC(=O)N([C@H](C)CO)C[C@H]2C)cc1
inactive: [1] | [2] | [3] | [4] | [5] 12.5% [at 2.1 µM, active compounds read low] | [6] | [7] | [8]

Cn1nnnc1Sc1ncnc2scc(-c3ccc4c(c3)OCO4)c12
inactive: [1] | [2] | [3] | [9] | [10]

COc1cccc(C#Cc2ccc([C@H]3[C@@H](C#N)N(C(=O)c4ccccn4)[C@@H]3CO)cc2)c1
inactive: [1] | [2] | [3] | [4] | [5] -22.5% [at 0.26 µM, active compounds read low] | [6] | [8]

Cc1ccccc1-c1ccc2c(c1)O[C@H](CN(C)C(=O)Nc1ccc(C(F)(F)F)cc1)[C@H](C)CN([C@@H](C)CO)S2(=O)=O
inactive: [1] | [2] | [3] | [4] | [6] | [8]

CCCC#Cc1ccc([C@@H]2[C@@H](C#N)N(S(=O)(=O)c3cccc(F)c3)[C@H]2CO)cc1
inactive: [1] | [2] | [3] | [4] | [5] -20.5% [at 0.5 µM, active compounds read low] | [6] | [7]

CCCNC(=O)Nc1ccc2c(c1)OC[C@@H](C)N(Cc1ccc(-c3ccccn3)cc1)C[C@@H](C)[C@H](OC)CN(C)C2=O
inactive: [1] | [2] | [3] | [4] | [5] 19.6% [at 1 µM, active compounds read low] | [6] | [7] | [8]

C[C@H](CO)N1C[C@H](C)[C@H](CN(C)Cc2ccccc2)OCCCC[C@H](C)Oc2ccc(NC(=O)Nc3ccc(C(F)(F)F)cc3)cc2C1=O
inactive: [1] | [2] | [3] | [9] | [8]

N#C[C@H]1[C@@H](c2ccc(C#CC3CCCCC3)cc2)[C@@H](CO)N1S(=O)(=O)c1ccccc1
not listed: [5] | [9] | [10]
inactive: all other assays above

COc1ccccc1-c1ccc([C@@H]2[C@@H]3CN(S(=O)(=O)c4ccc(-c5ccccc5)cc4)C[C@H]2N3)cc1
inactive: [1] | [2] | [3] | [6] | [7]

C[C@@H]1CN([C@H](C)CO)C(=O)c2cc(NC(=O)CCCCCC(=O)Nc3ccccc3N)ccc2O[C@@H]1CN(C)Cc1ccc(C(F)(F)F)cc1
inactive: [1] | [2] | [3] | [6] | [7] | [8]

COc1ccccc1NC(=O)N1CCCCN2[C@H](CO)[C@H](c3ccc(-c4cccc(C)c4)cc3)[C@H]2C1
inactive: [1] | [2] | [3] | [6] | [7] | [8]

Cc1ccc(S(=O)(=O)Nc2ccc3c(c2)C(=O)N([C@H](C)CO)C[C@H](C)[C@H](CN(C)Cc2ccc(C(F)(F)F)cc2)OCCCC[C@H](C)O3)cc1
inactive: [1] | [2] | [3] | [4] | [7]

O=C(Nc1cccc(F)c1)N1C[C@@H]2N[C@H](C1)C2c1ccc(-c2ccc(F)cc2)cc1 (some centres undefined)
inactive: [1] | [2] | [3] | [7] | [8]
